This is an account of results in PubChem BioAssay (Tox21).

A short description of assay [1]: qHTS assay to identify small molecule antagonists of the estrogen related receptor (ERR) signaling pathway from Tox21 library - cell viability counter screen (AID 1224834). Also: nearly all actives have a fitted effect of over 30% in size. Also: potency is read from the fitted curve at half-maximal effect. In a few lines:
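After 17.5 h of compound exposure at 37 C, ERR cells are incubated with CellTiter-Fluor for 30 min and fluorescence intensity serves as the viability measure.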
(qHTS replaces the single test concentration by a dilution series.)

In assay [2] the target is Luciferin 4-monooxygenase (Photinus pyralis) (UniProt P08659). Briefly: qHTS assay to identify small molecule inhibitors of firefly luciferase (AID 1224835). Also: nearly all actives have a fitted effect of over 25% in size. Also: potency is read from the fitted curve at half-maximal effect. In a few lines: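 Biochemical qHTS: compounds run as interplate titrations against purified firefly enzyme, with D-luciferin and ATP each at its KM concentration. Light output recorded by CCD imaging.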
Chain of Luciferin 4-monooxygenase (Photinus pyralis) (P08659 whole entry, looked up): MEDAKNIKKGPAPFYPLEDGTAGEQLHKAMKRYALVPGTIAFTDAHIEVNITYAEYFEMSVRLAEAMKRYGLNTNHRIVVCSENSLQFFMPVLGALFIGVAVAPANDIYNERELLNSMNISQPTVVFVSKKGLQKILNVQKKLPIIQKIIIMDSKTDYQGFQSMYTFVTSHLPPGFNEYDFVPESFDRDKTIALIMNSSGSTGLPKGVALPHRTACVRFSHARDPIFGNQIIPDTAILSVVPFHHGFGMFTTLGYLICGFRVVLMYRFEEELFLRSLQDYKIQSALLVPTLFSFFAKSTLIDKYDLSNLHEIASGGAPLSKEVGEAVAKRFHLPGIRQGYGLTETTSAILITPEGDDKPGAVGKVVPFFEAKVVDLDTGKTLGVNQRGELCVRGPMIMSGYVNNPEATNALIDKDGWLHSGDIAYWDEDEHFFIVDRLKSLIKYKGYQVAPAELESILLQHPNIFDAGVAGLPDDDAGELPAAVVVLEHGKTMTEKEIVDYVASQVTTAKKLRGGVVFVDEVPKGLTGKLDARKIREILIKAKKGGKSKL
The nature of assay [3]: qHTS assay to identify small molecule agonists of the constitutive androstane receptor (CAR) signaling pathway - cell viability counter screen (AID 1224836). Also: series mostly up to about 92 µM; nearly all actives have a fitted effect of over 45% in size. In a few lines: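 HepG2 cells stably carrying hCAR and a CYP2B6-2.2kb reporter were plated 4 h, then given compounds at 15 concentrations plus PK11195 (final 0.75 uM). After 23 h at 37 C, viability was read by CellTiter-Fluor fluorescence.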

Assay [4] in a line: qHTS assay to identify small molecule antagonists of the constitutive androstane receptor (CAR) signaling pathway - cell viability counter screen (AID 1224837). Also: series mostly up to about 92 µM; nearly all actives have a fitted effect of over 45% in size. The procedure, abridged:
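Counter screen run in HepG2-CYP2B6-hCAR cells: 4 hr settle, compound titration (15 concentrations) with 50 nM CITCO, 23 hr at 37 C/5% CO2, CellTiter-Fluor fluorescence.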

The target of assay [5] is Nuclear receptor subfamily 1 group I member 3 (Homo sapiens) (UniProt Q14994). The assay is described as follows: qHTS assay to identify small molecule antagonists of the constitutive androstane receptor (CAR) signaling pathway (AID 1224838). Also: nearly all actives have a fitted effect of over 40% in size. The procedure, abridged: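 Cell line: HepG2 double-stable for hCAR and CYP2B6-2.2kb reporter. Agonist: CITCO, 50 nM final. Compounds: 15 concentrations, 24 h, 37 C. Detection: ONE-Glo luminescence.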
Chain of Nuclear receptor subfamily 1 group I member 3 (Homo sapiens) (Q14994 whole entry, looked up): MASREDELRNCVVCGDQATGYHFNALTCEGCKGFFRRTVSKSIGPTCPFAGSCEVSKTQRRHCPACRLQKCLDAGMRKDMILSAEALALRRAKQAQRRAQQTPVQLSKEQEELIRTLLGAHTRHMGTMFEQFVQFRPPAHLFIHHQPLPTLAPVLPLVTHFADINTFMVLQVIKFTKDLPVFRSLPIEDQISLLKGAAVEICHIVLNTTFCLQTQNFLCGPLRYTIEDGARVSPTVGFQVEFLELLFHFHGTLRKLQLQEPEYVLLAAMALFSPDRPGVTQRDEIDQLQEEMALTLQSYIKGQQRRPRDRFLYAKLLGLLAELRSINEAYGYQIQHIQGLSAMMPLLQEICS

Assay [6] shares this target. Briefly: qHTS assay to identify small molecule agonists of the constitutive androstane receptor (CAR) signaling pathway (AID 1224839). Also: series mostly up to about 92 µM; nearly all actives have a fitted effect of over 15% in size. The procedure, abridged:
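HepG2 cells stably expressing hCAR and a CYP2B6-2.2kb luciferase reporter were treated with compounds at 15 concentrations plus 0.75 uM PK11195 (final) for 24 h at 37 C; luminescence was read after ONE-Glo addition.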

A short description of assay [7]: qHTS assay to identify small molecule antagonists of the estrogen related receptor signaling pathway with the pleiotropic PPARgamma coactivator (PGC) from Tox21 10K library - cell viability counter screen (AID 1224840; active = well fitted cell-killing curve with a large enough effect in the repeat runs, not every such curve was filed as active; also: nearly all actives have a fitted effect of over 40% in size; also: potency is read from the fitted curve at half-maximal effect). The procedure, abridged: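 Following seeding of 2,000 PGC/ERR cells/well and 6 hours' incubation, test compounds were delivered in DMSO. The plates then sat 17.5 hours at 37 C before a fluorogenic live-cell protease reagent (CellTiter-Fluor) was read after 30 min.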

The target of assay [8] is Thyrotropin receptor (Homo sapiens) (UniProt P16473). Briefly: qHTS assay to identify small molecule agonists of the thyroid stimulating hormone receptor (TSHR) signaling pathway (AID 1224843; calls by dose curve; also: nearly all actives have a fitted effect of over 45% in size; also: potency is read from the fitted curve at half-maximal effect). The procedure, abridged:
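TSHR-HEK293 cells in agonist mode, 30 min room-temperature step, then cAMP measured by competitive HTRF (cAMP-d2 with anti-cAMP cryptate) after 1 h at room temperature. Tested at 15 concentrations in triplicate.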

Assay [9] can be described thus: qHTS assay to identify small molecule agonists of the hypoxia (HIF-1) signaling pathway - cell viability counter screen (AID 1224844; calls by dose curve; also: nearly all actives have a fitted effect of over 50% in size). The procedure, abridged:
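Cells (HRE-bla ME-180, 2,000 per well) sat 5 hrs at 37C, got compound for 17 hrs, were read for CCF4-AM FRET, and were finally lysed with CellTiter-Glo for a 30 min room-temperature luminescence read.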

The nature of assay [10]: qHTS assay to identify small molecule agonists of H2AX (AID 1224845; active = well fitted activation curve with a large enough effect in the signal ratio in the repeat runs, not every such curve was filed as active; the % refers to the signal ratio). The procedure, abridged: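 Wild-type CHO-K1 cells, plated overnight, exposed 3hr at 37C to 15 concentrations (0.76% DMSO final). Lysed, then HTRF anti-pH2AX (S139) cryptate and anti-H2AX-d2 antibodies, 24 hr room temperature; 665/620 nm emission read.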
Assay [11] in a line: qHTS assay to identify small molecule agonists of the hypoxia (HIF-1) signaling pathway (AID 1224846; active = well fitted activation curve with a large enough effect in the signal ratio in the repeat runs, not every such curve was filed as active; the % refers to the signal ratio). In a few lines:
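A low-serum medium (0.5% dialyzed FBS) holding 2,000 HRE-bla ME-180 cells per well is preincubated for 5 hrs, dosed with compounds by pintool, and kept a further 17 hrs at 37C, 5% CO2 before CCF4-AM FRET detection of beta-lactamase.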

Assay [12] can be described thus: qHTS assay to identify small molecule agonists of H2AX - cell viability counter screen (AID 1224847; calls by dose curve; also: nearly all actives have a fitted effect of over 30% in size; also: potency is read from the fitted curve at half-maximal effect). The procedure, abridged: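 Wild-type CHO-K1 cells (10% FBS medium) were plated overnight at 37C, exposed to compounds at 15 concentrations for 3 hr at 37C (0.76% DMSO final), and viability was read as CellTiter-Glo luminescence after 30 min at room temperature.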

Assay [13] in a line: qHTS RealTime-Glo MT Cell Viability Assay in HepG2 cells - 24 hour (AID 1224867). Also: nearly all actives have a fitted effect of over 50% in size. Also: potency is read from the fitted curve at half-maximal effect. The procedure, abridged:
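Luminescence read-out: viable HepG2 cells reduce a prosubstrate to a NanoLuc substrate, giving a signal proportional to live cell number. Reads taken at 0, 8, 16, 24, 32 and 40 h of compound exposure at 37 C.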

The nature of assay [14]: qHTS RealTime-Glo MT Cell Viability Assay in HEK293 cells - 32 hour (AID 1224868). Also: nearly all actives have a fitted effect of over 50% in size. Also: potency is read from the fitted curve at half-maximal effect. In a few lines:
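Nonlytic real-time viability readout: viable cells convert prosubstrate to NanoLuc substrate, giving luminescence proportional to live cell number. HEK293, 600 cells/well, compound added after 5 h, continuous culture at 37 C.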

A short description of assay [15]: A CellTox Green Cytotoxicity Assay to monitor cytotoxicity in HEK293 cells - 0 hour (AID 1224869). Also: nearly all actives have a fitted effect of over 50% in size. In a few lines: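 Fluorescence intensity, read at 0, 8, 16, 24, 32 and 40 h of compound treatment, reflected dye binding to DNA of dead HEK293 cells; compounds (23 nL, DMSO) were added 5 h after plating cells with reagent.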
Assay [16] in a line: qHTS assay to identify small molecule antagonists of the estrogen related receptor signaling pathway with the pleiotropic PPARgamma coactivator (PGC) from Tox21 10K library (AID 1224841; call rule not given here). In a few lines:
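qHTS antagonist format: PGC/ERR cells, 2k/well, compound in DMSO by pin transfer after 6 h attachment, 18 h treatment at 37 C, One-Glo luminescence read at 30 min.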

The nature of assay [17]: qHTS assay to identify small molecule agonists of the estrogen related receptor signaling pathway with the pleiotropic PPARgamma coactivator (PGC) from Tox21 10K library (AID 1224842). Also: nearly all actives have a fitted effect of over 15% in size. The procedure, abridged:
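PGC/ERR reporter cell line, 2,000 cells per well, incubated 6 h at 37 C before 23 nL compound in DMSO was added. After 18 h at 37 C, One-Glo luminescence read following 30 min at room temperature.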

Assay [18] in a line: qHTS assay to identify small molecule antagonists of the estrogen related receptor (ERR) signaling pathway from Tox21 library (AID 1224848). Also: nearly all actives have a fitted effect of over 50% in size. The procedure, abridged:
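ERR reporter cell line (from NTP) seeded 2,000 cells/well, rested 6 h at 37 C/5% CO2, then pin-dosed with compounds in DMSO. After 18 h at 37 C, ONE-Glo added; luminescence read after 30 min at room temperature.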

“And” between values parts separate entries of the source, which are not always exact repeats. Equal values may be shown once. Inconclusive results are not listed. More than one record can exist for a structure, and the calls need not agree. The source made the active and inactive calls. Unless noted, calls follow the shape of the dose curve; as a rule, active = well fitted curve in the direction sought with a large enough effect in the repeat runs; inconclusive = weak or mixed curves; inactive = no such curve, though single readings can be large; an effect the other way counts as inactive or inconclusive.

Chain of Thyrotropin receptor (Homo sapiens) (P16473 whole entry, looked up): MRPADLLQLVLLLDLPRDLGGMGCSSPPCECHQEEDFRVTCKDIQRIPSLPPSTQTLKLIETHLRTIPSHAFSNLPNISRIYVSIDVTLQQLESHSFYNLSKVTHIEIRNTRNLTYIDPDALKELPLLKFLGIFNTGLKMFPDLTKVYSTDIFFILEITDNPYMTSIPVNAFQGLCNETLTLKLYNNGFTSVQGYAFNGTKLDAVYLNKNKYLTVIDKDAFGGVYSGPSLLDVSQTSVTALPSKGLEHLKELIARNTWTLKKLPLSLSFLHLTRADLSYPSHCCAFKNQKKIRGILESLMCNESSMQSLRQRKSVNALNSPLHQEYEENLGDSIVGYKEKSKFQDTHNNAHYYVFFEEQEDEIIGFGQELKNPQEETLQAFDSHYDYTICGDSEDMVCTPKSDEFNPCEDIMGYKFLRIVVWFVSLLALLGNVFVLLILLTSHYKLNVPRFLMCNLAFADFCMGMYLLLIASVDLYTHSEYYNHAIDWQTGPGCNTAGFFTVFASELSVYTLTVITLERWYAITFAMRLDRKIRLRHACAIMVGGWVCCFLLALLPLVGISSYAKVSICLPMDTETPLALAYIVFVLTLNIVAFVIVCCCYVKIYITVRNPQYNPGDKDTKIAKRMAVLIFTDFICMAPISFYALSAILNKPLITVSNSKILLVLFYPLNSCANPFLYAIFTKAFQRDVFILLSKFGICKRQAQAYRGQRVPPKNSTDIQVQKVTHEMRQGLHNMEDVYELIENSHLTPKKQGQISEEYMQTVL

Take `CCCCCC/C=C/CCCCCCCC(=O)O`: the Potency entry in assay [1], in assay [3], in assay [4], in [5], in assay [6] and in [7] was “inactive” each time. Moreover, the Potency entry in assay [8], in [9], in [10], in [12], in assay [13] and in assay [14] was “inactive” each time. Further, the Potency result in [15] was “inactive”. In addition, in [2], the Potency result is “inactive and 71 µM (active)”. Further, in assay [11], the outcome was inactive.

With `CC1(C)O[C@@H]2C[C@H]3[C@@H]4C[C@H](F)C5=CC(=O)CC[C@]5(C)[C@H]4[C@@H](O)C[C@]3(C)[C@]2(C(=O)CO)O1`, the Potency entry in [1], in assay [2], in [3], in assay [4], in assay [7] and in assay [16] was “inactive” each time. The Potency entry in assay [17], in assay [8], in [9], in [10], in [12] and in assay [18] was “inactive” each time. In addition, the Potency entry in assay [13] and in [14] was “inactive” each time. In assay [11], the result was inactive.

Take `C[C@@H]1O[C@@H](OC[C@H]2O[C@@H](Oc3c(-c4ccc(O)c(O)c4)oc4cc(O)cc(O)c4c3=O)[C@H](O)[C@@H](O)[C@@H]2O)[C@H](O)[C@H](O)[C@H]1O`: the Potency result in assay [1], in [2], in assay [3], in assay [4], in assay [5] and in [6] was “inactive” each time. The Potency result in assay [7], in [8], in assay [9], in [12], in [13] and in assay [14] was “inactive” each time. In addition, the Potency entry in assay [15] was “inactive”. Besides, in assay [11], the compound was called inactive.

`CS(=O)(=O)c1ccc([C@@H](O)[C@@H](CO)NC(=O)C(Cl)Cl)cc1`: the Potency entry in [1], in assay [2], in assay [3], in [4], in assay [5] and in assay [6] was “inactive” in each case. In addition, the Potency entry in [7], in [9], in [10], in assay [12], in assay [13] and in assay [14] was “inactive” each time.

Regarding `OCC#CCO`, the Potency entry in [1], in assay [2], in assay [3], in assay [4], in assay [7] and in assay [8] was “inactive” each time. The Potency result in [9], in assay [10], in assay [12], in [13], in assay [14] and in [15] was “inactive” throughout. Further, the compound was classed as inactive in assay [11].

Take `C=C(C)C(=O)OCCC[Si](OC)(OC)OC`: the Potency entry in assay [1], in assay [2], in [3], in assay [4], in assay [7] and in [8] was “inactive” each time. In addition, the Potency result in [9], in [10], in [12], in assay [13], in assay [14] and in assay [15] was “inactive” in each case. The compound was classed as inactive in [11].

Consider `O=[N+]([O-])c1cccc(Cl)c1`, for which the Potency result in assay [1], in [2], in assay [3], in [4], in [7] and in [16] was “inactive” in each case. For the same compound, the Potency result in assay [17], in assay [9], in [10], in [12], in assay [18] and in [13] was “inactive” each time. Moreover, the Potency result in [14] and in assay [15] was “inactive” in each case. The Potency in assay [8] is 6.74 µM (active) and inactive. In addition, the compound was called inactive in [11].

In the case of `CCCCCCCCCCCCN`, the Potency entry is “inactive and 7.7 µM (active)” in [1]; “inactive and 12.2 µM (active)” in assay [7]; “inactive and 20.1 µM (active)” in assay [12]; “inactive and 24.5 µM (active)” in assay [13]; “inactive and 43.6 µM (active)” in assay [14]. The Potency result in assay [2], in assay [5], in assay [6], in [8], in assay [9] and in [10] was “inactive” in each case. For the same compound, the Potency result in assay [15] is “inactive”. For the same compound, the compound was called inactive in [11].
